This is an account of results in PubChem BioAssay AID602393 (Broad Institute, 2012).

The structures appear in SMILES notation. Among all 350,000 compounds or so, about 7,000 (2%) were called active. Only a selection was taken, and actives are over-represented in it overall. Unmarked numbers belong to inactive results. Rule as the data show it: active = activation above about 40%; inconclusive = no clear call, values can overlap the other calls; inactive = below that.

The assay in a line: Bmi1 luciferase reporter increase in mESCs, primary screen, esBAF inhibitor project, mouse ES cells, Bmi1 luciferase knock-in, single point (AID 602393).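 Also: 0% = median of the plate's neutral control wells and 100% = double that signal; a rise in the Bmi1 reporter signal indicates esBAF inhibition.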 The settings on record: 24 h, at 12.5 µM, hits give high values, 100% = twice the neutral-well signal. Background: In a reporter assay the amount or activity of a reporter protein is the signal.
For `O=C(NCCCc1ccccc1)c1cc(COc2c(F)cccc2F)on1`, the reporter increase is 17.5%. For `O=C(NCCOc1ccccc1)c1ccccc1F` the value was -7.45%; for `Brc1ccccc1/C=N/Nc1nc2ccccc2o1`, 66.2% (active); for `Cc1cccc(CSc2nnc(C)c(=O)n2N)c1`, -7.26%. For `Cc1cc(/C=C2/SC(=O)N(CC(=O)OC(C)C)C2=O)c(C)n1C` the value was 83.5% (active); for `CN1C(=O)c2cc(NC(=O)Nc3ccccc3F)ccc2OC[C@H]2O[C@@H](CC(=O)Nc3cccc(Cl)c3)CC[C@@H]21`, 20.4%. Take `CCOC(=O)c1ccc(NC(=O)Cc2cccs2)cc1`: the reporter increase was 49.7% (active). For `CCOc1c2ccc(C(=O)NCc3ccc4c(c3)OCO4)cc2nn1C` the value was -7.4%; for `CCN(CC)S(=O)(=O)c1ccc2nc(CSc3nnnn3-c3ccc(O)cc3)[nH]c2c1`, 1.1%.

Regarding `COc1cc(-c2noc(C3CCCN(S(=O)(=O)c4cccc(Cl)c4)C3)n2)cc(OC)c1OC` (configuration not stated), the reporter increase was 0.345%. For `COC(=O)N(C)C[C@H]1OCc2ccccc2-c2ccccc2C(=O)N([C@@H](C)CO)C[C@H]1C`, the reporter increase was 5.99%. For `C/C=C/c1ccc([C@H]2[C@@H](CO)N(C(=O)CC)[C@H]2CN(C)C(=O)C2CC2)cc1` the value was 5.87%; for `CC(OC(=O)c1c(F)cccc1F)C(=O)NCCC1=CCCCC1` (configuration not stated), -1.99%. For `COc1cc(-n2c(C)nc3cc(C(=O)NCc4ccco4)ccc32)cc(OC)c1OC` the value was -1.78%; for `C[C@H](CO)N1C[C@H](C)[C@@H](CN(C)S(=O)(=O)c2ccc(Cl)cc2)Oc2ccc(NS(C)(=O)=O)cc2CC1=O`, -2.32%; for `CC(C)Cc1cc(C(=O)Nc2cc(Br)ccc2O)no1`, 30.6%. For `O=C(C[C@@H]1CC[C@H]2[C@@H](COC[C@H](O)CN2C(=O)Nc2ccccc2)O1)NCc1ccccc1F` the value was 4.71%.

As for `COc1ccc(N=Cc2c(O)[nH]c3ccccc23)cc1OC`, the reporter increase was 73.5% (active). For `COc1ccc(C2CC(c3ccccc3)=NN2C(=O)c2ccc(Cl)c([N+](=O)[O-])c2)cc1` (configuration not stated) the value was -0.268%; for `Cc1noc(C)c1S(=O)(=O)N(C)C[C@H]1OCCCC[C@H](C)Oc2ccc(NS(=O)(=O)c3ccccc3)cc2C(=O)N([C@H](C)CO)C[C@@H]1C`, -1.33%. The value for `c1ccc(CCN2CN=C(Nc3nc4ccccc4o3)NC2)cc1` was 45.9% (active). For the molecule `CN(Cc1ccccc1)c1nc2c(c(=O)[nH]c(=O)n2C)n1CCSc1nc2ccccc2[nH]1`, the reporter increase is 5.78%. The value for `O=C(C[C@H]1CC[C@H](NC(=O)Nc2ccccc2F)[C@@H](CO)O1)NCc1ccccc1` was 0.158%; that for `Cc1ccc(S(=O)(=O)N(CC(=O)N/N=C/c2ccc(F)cc2)c2cccc3cccnc23)cc1` was 0.787%.

In the case of `O=C(NC(=S)Nc1ncccn1)c1ccccc1Br`, the reporter increase is 44.5% (active). The value for `COc1ccc(C(=O)NC(=S)NNC(=O)CCc2ccccc2)cc1` was 50.7% (active); that for `COc1ccc(C(=O)Nc2ccc(C3(C#N)CCCC3)cc2)cc1OC` was 44% (active). The value for `CC(OC(=O)/C=C/c1ccccc1)C(=O)Nc1ccc(C(N)=O)cc1` (configuration not stated) was -2.08%.

Consider `CC1CCN(C2=NC(=O)/C(=C/c3ccc(O)cc3)S2)CC1`, for which the reporter increase was 24.8%. `CC(=O)c1c(C)[nH]c(C(=O)COC(=O)CCOc2ccc(C)cc2)c1C`: the reporter increase is -8.22%. Regarding `C[C@@H]1CN([C@H](C)CO)C(=O)c2c(c3ccccc3n2C)-c2ccccc2CO[C@H]1CN(C)C(=O)c1ccncc1`, the reporter increase is 1.87%. For `CC(C)C#Cc1cnc2c(c1)C(=O)N([C@@H](C)CO)C[C@@H](C)[C@@H](CN(C)C(=O)c1cccc(F)c1)O2`, the reporter increase is 4.18%. Turning to `O=C(CCc1ccccc1F)N1CCN(c2ccccc2)CC1`, the reporter increase was 1.91%. For `CCc1c(C)nc2cc(C)[nH]n2c1=O` the value was -4.73%. The value for `O=C(C[C@@H]1C[C@@H]2c3cc(NC(=O)Cc4ccncc4)ccc3O[C@@H]2[C@H](CO)O1)NCc1cccc(F)c1` was -1.25%; that for `O=C(C[C@H]1C=C[C@H](NC(=O)C2CCOCC2)[C@@H](CO)O1)NCC1CC1` was -1.58%; that for `COc1ccc(-c2ccc([C@@H]3[C@@H](C#N)N(C(=O)C4CCCCC4)[C@H]3CO)cc2)cc1` was 9.6%. For `CC(C)c1c(C(=O)N/N=C/c2ccc(-c3ccccc3)cc2)nnn1-c1nonc1N` the value was -2.09%. Regarding `CO[C@H]1CN(C)C(=O)c2cc(NC(=O)Nc3cccc(F)c3)ccc2OC[C@@H](C)N(C)C[C@@H]1C`, the reporter increase is 1.05%. The value for `COc1ccc(NC(=O)Nc2ccc3c(c2)CC(=O)N([C@@H](C)CO)C[C@@H](C)[C@H](CN(C)C(=O)NC2CCCCC2)O3)cc1` was 3.44%. In the case of `COc1ccc(C(=O)Nc2sc(C)c(C)c2CN2CCOCC2)cc1`, the reporter increase is 98.6% (active). With `CC(C)NC(=O)Nc1ccc2c(c1)C(=O)N([C@@H](C)CO)C[C@@H](C)[C@@H](CN(C)S(=O)(=O)c1ccc(F)cc1)OCCCC[C@H](C)O2`, the reporter increase is -2.87%. For `C[C@@H]1CCCCO[C@@H](CN(C)C(=O)c2ccccc2)[C@@H](C)CN([C@@H](C)CO)C(=O)c2cc(NS(=O)(=O)c3ccccc3)ccc2O1` the value was 12.6%; for `CCC(=O)N1C[C@@H](C)[C@H](OC)CN(C)C(=O)c2ccc(NC(=O)Nc3ccccc3)cc2OC[C@@H]1C`, -0.74%; for `C[C@H](CO)N1C[C@H](C)[C@H](CN(C)C(=O)Nc2ccc3c(c2)OCO3)Oc2ccc(NS(=O)(=O)c3ccc(Cl)cc3)cc2CC1=O`, 4.87%. For `COc1ccc(/C(C)=N/NC(=O)c2ccc3nc[nH]c3c2)cc1` the value was -4.25%. Regarding `CN(c1ccc(C(=O)NCCC2=CCCCC2)cc1)S(C)(=O)=O`, the reporter increase is -6.11%. For `COc1ccc(OC)c(NC(=O)Cc2cccs2)c1` the value was 0.423%; for `CNC[C@H]1OCCCC[C@@H](C)Oc2ccc(NC(=O)c3ccccc3)cc2C(=O)N([C@@H](C)CO)C[C@H]1C`, 9.15%; for `COc1ccc(-c2nnc(SC(=O)N3c4ccccc4Sc4ccccc43)o2)cc1`, 2.78%. For `Brc1ccccc1C1N=C(c2ccccc2)NO1` (configuration not stated), the reporter increase was 54.3% (active).

Consider `COc1ccccc1-c1cnc2c(c1)C(=O)N([C@H](C)CO)C[C@H](C)[C@H](CN(C)Cc1cccnc1)O2`, for which the reporter increase was -8.49%. For `C[C@H]1CCCCO[C@H](CN(C)C(=O)Nc2ccccc2)[C@@H](C)CN([C@@H](C)CO)C(=O)c2cc(NC(=O)Nc3ccc4c(c3)OCO4)ccc2O1` the value was 27%; for `COc1ccc(-c2ccc3c(c2)O[C@H](CN(C)Cc2ccccc2C(=O)O)[C@H](C)CN([C@@H](C)CO)S3(=O)=O)cc1`, 4.05%.

Consider `O=C(COC(=O)c1ccccc1C(=O)c1ccccc1)c1ccco1`, for which the reporter increase was -5.33%. The value for `O=c1cc(-c2ccccc2)[nH]c2cc(F)ccc12` was 7.27%; that for `Cc1ccccc1Nc1nc(-c2cccnc2)cs1` was 71.3% (active). For `COc1cccc(C(=O)OCC(=O)c2[nH]c(C)c(C(C)=O)c2C)c1` the value was 8.69%; for `O=C(OCCN1C(=O)c2ccccc2C1=O)Oc1ccccc1`, -11.2%. The value for `O=C(C[C@@H]1C[C@@H]2c3cc(NS(=O)(=O)c4ccc(F)cc4)ccc3O[C@@H]2[C@H](CO)O1)N1CCCCC1` was -3.2%; that for `CO[C@@H](CN(C)C(=O)c1cnccn1)[C@@H](C)CN([C@@H](C)CO)S(=O)(=O)c1ccc(Cl)cc1` was 0.654%. Consider `O=C(Nc1ccc(N2CCOCC2)cc1)c1ccc2c(c1)OCO2`, for which the reporter increase is 39.9%. The value for `COCC(=O)N1C[C@@H](C)[C@H](OC)CN(C)C(=O)c2ccc(NC(=O)c3ccc(F)cc3)cc2OC[C@H]1C` was -1.39%. The value for `Cn1c(Nc2cccc(Cl)c2)nc2ccccc21` was 53.4% (active). On to `COc1ccc2nc(N3CCN(C(=O)c4ccc([N+](=O)[O-])o4)CC3)sc2c1`, for which the reporter increase was -6.63%.

With `COc1cc(/C=N/N2CCN(c3ccccc3)CC2)ccc1OC(C)=O`, the reporter increase is 7.78%.

With `CO[C@H]1CN(C)C(=O)c2cc(NC(=O)NC(C)C)ccc2OC[C@H](C)N(C(=O)CN(C)C)C[C@H]1C`, the reporter increase is -0.455%.

For the molecule `CO[C@H]1CN(C)C(=O)c2cc(NS(C)(=O)=O)ccc2OC[C@@H](C)N(C)C[C@@H]1C`, the reporter increase is 0.827%. The value for `O=C(CSCc1ccc(Cl)cc1)N1CCCCC1` was 47.9% (active); that for `COc1ccc2c(Cl)c(-c3nnco3)sc2c1` was 8.57%; that for `Cc1ccc(-c2noc(CC(c3ccccc3)c3ccccc3)n2)cc1` was 0.61%. Turning to `CCCN1C[C@@H](C)[C@H](OC)CN(C)C(=O)c2ccc(NC(=O)C3CCOCC3)cc2OC[C@@H]1C`, the reporter increase is -4.1%. For `Cc1cccc(N(CC(=O)N2CCOCC2)S(C)(=O)=O)c1` the value was 0.817%; for `C[C@H](NC(=O)c1ccccc1)C(=O)OCC(=O)c1c[nH]c2ccccc12`, 4.74%.

`C[C@@H]1CN([C@@H](C)CO)C(=O)c2cc(-c3cccnc3)cnc2O[C@H]1CN(C)Cc1ccc(-c2ccccc2)cc1`: the reporter increase was -1.47%. In the case of `O=S(=O)(NCC[C@H]1CC[C@@H](NS(=O)(=O)c2cccc(Cl)c2)[C@@H](CO)O1)c1cccc(F)c1`, the reporter increase was 8.34%.

As for `CC(=O)c1ccc(Nc2nc(C(N)c3ccccc3)cs2)cc1` (configuration not stated), the reporter increase was 20.6%.
